Screening data from PubChem.
Most compounds without a hit are left out; they make up all but 7% or so of the library.
a7 integrin act – qHTS for Activators of Integrin-Mediated Alleviation for Muscular Dystrophy. alpha7betagal myoblasts, beta-gal FDG fluorescence, 48 h. Potency, µM (top dose mostly 38.3 µM), for the others: at the top dose activation, usual class: activators. actives 0.064% (n = 350,000). AID 624291, 2012;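 note: potency is the fitted concentration of half-maximal effect; 100% = response of the positive control SU9516; nearly all actives have a fitted effect of over 60% in size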
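alpha7betagal+/- myoblasts (passage 13, 250/well) treated 48 h at 37C with compounds at 1:260 dilution of DMSO stock. Lysed, then beta-galactosidase activity read as FDG fluorescence (ex 480/em 540) after 30 min, with pre-read for autofluorescence.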
S2 tox – Viability Counterscreen for Primary qHTS for Inhibitors of ATXN expression | S2 cells (HEK-293 line with an ATXN2-luciferase reporter) viability, CellTiter-Fluor protease fluorescence, 24 h | Potency, µM (series often up to 56.7 µM), actives largely listed as cytotoxic | actives 0.49% (n = 400,000) | AID 651635, 2014; note: potency is the fitted concentration of half-maximal effect; nearly all actives have a fitted effect of over 40% in size
IL-1B inflam inh – qHTS for Inhibitors of Inflammasome Signaling: IL-1-beta AlphaLISA Primary Screen | THP-1 LPS/ATP IL-1B secretion, AlphaLISA, 16 h; stronger effect = lower value | activity change, % at 57.5 µM | actives 4.7% (n = 360,000) | AID 743279, 2014; in the data active = activity change below about -50%; inconclusive = mostly about -30% to -49%; note: % is set by controls: 0 for no effect and ±100 for the full control effect
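Secreted IL-1B measured by AlphaLISA bead assay after 16 h compound exposure of THP-1 cells; compounds (final up to 57.5 uM) added 1 h before LPS (250 ng/mL) and ATP (1.25 mM) stimulation; lower signal means less secretion.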
D3 antag – qHTS of D3 Dopamine Receptor Antagonist: qHTS; AID 652054, 2013; actives 2.5% (n = 360,000); max response, negative = inhibition, %; D3R cells, DiscoveRx beta-arrestin luminescence, antagonist mode; stronger effect = lower value; in the data active = max response below about -50%; inconclusive = no clear call, values can overlap the other calls; note: % is set by controls: 0 for no effect and ±100 for the full control effect
Target sequence (P35462 whole entry, looked up): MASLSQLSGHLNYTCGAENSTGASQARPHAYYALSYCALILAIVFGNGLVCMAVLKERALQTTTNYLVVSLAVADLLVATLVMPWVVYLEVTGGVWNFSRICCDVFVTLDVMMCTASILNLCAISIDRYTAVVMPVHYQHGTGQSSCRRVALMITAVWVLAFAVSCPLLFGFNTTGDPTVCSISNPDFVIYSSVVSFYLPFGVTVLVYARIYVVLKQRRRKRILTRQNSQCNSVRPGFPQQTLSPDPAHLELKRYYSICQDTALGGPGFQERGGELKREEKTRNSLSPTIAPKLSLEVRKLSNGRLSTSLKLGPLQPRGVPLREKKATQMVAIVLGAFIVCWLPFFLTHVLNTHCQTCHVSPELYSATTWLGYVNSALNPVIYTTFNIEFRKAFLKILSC
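Cells expressing the human receptor were seeded at 1500 cells/well, incubated overnight at 37 degrees C in 5% CO2, then exposed to library compounds with dopamine controls for 90 minutes at 37 degrees C before luminescent detection.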
ATXN2 expr inh – Primary qHTS for Inhibitors of ATXN expression; HEK-293 ATXN2-luciferase reporter, luminescence, 24 h; Potency, µM (series often up to 57 µM), inactives show top-dose activity change, negative = inhibition, most hits filed as inhibitors; actives 0.72% (n = 360,000); AID 1745845, 2022; note: potency is the fitted concentration of half-maximal effect; % is set by controls: 0 for no effect and ±100 for the full control effect; nearly all actives have a fitted effect of over 55% in size
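ATXN2-luciferase reporter cells (luciferase flanked by upstream and downstream ATXN2 gene portions) were treated 24 h at 37 °C with compounds at up to 57 uM. SteadyGlo luminescence gave expression; GF-AFC fluorescence gave viability.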
D3 ag – qHTS of D3 Dopamine Receptor Agonist: qHTS | D(3) dopamine receptor (Homo sapiens), P35462 | D3R DiscoveRx beta-arrestin cells, luminescence, 90 min | max activation, % | actives 0.58% (n = 410,000) | AID 652048, 2013; in the data active = max activation above about 30%; note: 0% is about no effect
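Agonist-mode cell screen: cells plated at 1500/well and incubated overnight at 37 °C, then exposed to library compounds for 90 min at 37 °C. Detection reagent was added for 30–60 min at room temperature, and luminescence was read.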
* marks the source's active call; other numbers are inactive results; i = inactive; u = inconclusive; x = no result given; [ ] = remark or other dose. Unless noted, calls come from the whole dose curve; as a rule, active = well fitted curve in the direction sought with a large enough effect; inconclusive = small, poorly fitted or top-dose-only effect, or another doubt; inactive = no such curve, though single readings can be large; an effect the other way counts as inactive or inconclusive.

SMILES | a7 integrin act | S2 tox | IL-1B inflam inh | D3 antag | ATXN2 expr inh | D3 ag
CN1CCN(C2=Cc3ccccc3Sc3cc(F)ccc32)CC1 | -55.8% | i | u | -0.4 | -20.4% | 0.5
N#CCC(=O)N1CC2(CC(c3cccc(NC(=O)COc4ccc(Cl)cc4)c3)=NO2)C[C@@H]1C(N)=O (some centres undefined) | 27.2% | i | 2.9 | -18.5 | 1.5% | 0.9
O=C1CCN(Cc2ccccc2)C=C1C(=O)c1ccccc1 | 0.0% | i | u | -20.3 | -1.5% | 47.4*
Cc1cc(SCC(=O)OC/C(O)=C(\C#N)c2nc3ccccc3[nH]2)c(C)cc1Br | -55.4% | i | -100.1* | 12.4 | u | 1.3
Cc1n[nH]c(C)c1Sc1ccccc1N=Cc1cc(Cl)cc([N+](=O)[O-])c1O | 26.6% | i | 0.5 | -131.2* | -5.6% | -15.3
O=C(Nc1ccc([N+](=O)[O-])cc1)Nc1ccc(OC(F)F)c(Cl)c1 | -44.1% | x | -88.8* | 3.5 | 12.6µM* | -2.4
CCCCN(CCCC)CCCN1CC(=O)N2[C@@H](Cc3c([nH]c4ccccc34)C2(C)C)C1=O | 16.6% | i | -73.5* | 5.1 | -32.0% | -3.1
CCOCCCNC(=O)c1cc(Cl)c(NC(=O)C2=C(C)OCCS2)cc1OC | u | i | -18.2 | 30.1 | -14.1% | 11.2
O=S(=O)(c1ccc(C2CCCCC2)cc1)N1CCCC1 | 11.2% | i | -64.7* | u | -3.1% | -3.4
CCOC(=O)C1CCCN(S(=O)(=O)CCNC(=O)c2ccc3c(c2)OCO3)C1 (centres undefined) | -1.9% | i | -72.9* | -13.7 | -3.9% | -9.5
Cc1cccc(Cc2cnc(N3C(=N)SC(C)C3=O)s2)c1 (centres undefined) | -67.8% | u | -84.4* | -15.8 | -20.3% | 1.6
CC1CCCCN1S(=O)(=O)c1ccc2c(c1)CCN2C(=O)C1CCC1 (centres undefined) | 7.9% | i | 8.8 | 20.5 | 2.0% | 1.4
Cc1ccc(NC(=O)C[n+]2cc(-c3ccccc3)n3c2CCC3)c(C)c1 | -21.4% | i | -16.5 | u | 7.6% | -17.9
NS(=O)(=O)c1ccc(CCNC(=O)CCCC2=NS(=O)(=O)c3ccccc3N2)cc1 | 23.2% | i | 1.9 | -20.9 | -0.3% | -4.7
O=C(NC(=S)N1CCOCC1)c1cn(-c2ccccc2)nc1-c1ccccc1 | 10.3% | i | -3.1 | 4.1 | -15.4% | -15.4
Cc1ccc(Cn2c(CNS(=O)(=O)c3c(C)cc(C)cc3C)nc3cccnc32)cc1 | x | x | x | x | x | -11.4
COC(=O)CC1Oc2ccc(Cl)cc2-n2cc(-c3ccc(F)cc3)nc21 (centres undefined) | x | i | x | x | -4.8% | 49.7*
Cc1ccc(OCCCCN2CCc3ccccc3C2)cc1 | -28.7% | i | u | -100.0* | -4.5% | -19.2
CC1CC(C)CN(CCCOc2ccccc2[N+](=O)[O-])C1 (centres undefined) | -20.6% | i | -9.6 | u | -9.8% | -7.4
Cc1ccc(NC(=O)CN(C)S(=O)(=O)c2ccc(Br)s2)cc1F | 0.0% | i | -62.5* | 1.9 | -17.4% | -10.5
O=C(CN(C(=O)CCC(=O)Nc1ccccn1)c1cccc(F)c1)NCc1ccc(F)cc1 | 0.0% | i | -2.8 | 0.1 | -7.7% | 31.7*
O=C(c1ccccc1)C1CCN(C(=O)C2CCC(=O)N(Cc3cccc(F)c3)C2)CC1 (centres undefined) | -16.7% | i | -12.3 | -6.7 | -18.4% | -12.6
CN(C)CCNC(=O)c1c(CSc2ccc(Cl)cc2)noc1C(=O)NCc1ccccc1 | 24.8% | i | -3.9 | u | 0.6% | -27.9
Cc1occc1-c1nnc(SCC(=O)Nc2ccccc2-c2ccccc2)n1C | -0.1% | i | -10.8 | -57.2* | -2.0% | -4.4
N#Cc1c(Nc2ccccc2)sc(C(=O)c2ccccc2)c1N | 3.4% | i | -13.7 | -5.4 | -9.2% | -2.2
SMILES | a7 integrin act | S2 tox | IL-1B inflam inh | D3 antag | ATXN2 expr inh | D3 ag
COc1cccc(-c2nn(C)c3sc(C(=O)NCCc4ccc(Cl)cc4)cc23)c1 | x | u | x | x | -18.2% | 5.3
CCCCCCn1c(=O)n2n(c1=O)[C@@H]1CN(S(=O)(=O)c3ccc(C)cc3)C[C@]1(O)[C@@H](OC(=O)NCc1ccccc1F)C2 | 0.0% | x | -1.0 | 4.1 | u | -1.7
CCCCCCCn1c(=O)c(C(=O)OC)c(N)c2ccccc21 | -37.9% | u | -58.8* | 13.7 | u | 26.2
O=C(N/N=C/C1C(c2ccccc2)C1(Cl)Cl)c1cccc(Br)c1 (centres undefined) | 5.6% | i | -16.5 | -52.5* | 5.8% | -3.3
Cc1nnc2c3ccccc3ccn12 | 10.8% | i | 0.0 | 0.4 | -8.5% | 6.9
COc1cccc(NC(=O)CCN2CCN(c3ccccc3F)CC2)c1 | 3.7% | i | 4.9 | u | u | 39.3*
COc1ccccc1/C=C/C(=O)Nc1nc2n(n1)C(c1ccc(F)cc1)C=C(c1ccccc1)N2 (centres undefined) | x | i | x | x | -0.8% | 3.8
N/C(COc1ccc(Cl)cc1Cl)=N\NS(=O)(=O)c1ccccc1 | 2.1% | i | -9.8 | -12.8 | -15.4% | 0.2
CC(=O)Nc1ccc(C(=O)Nc2ccc(S(=O)(=O)N3CCOCC3)cc2)cc1 | 7.5% | i | 3.4 | 3.0 | 35.6% | 1.4
O=S(=O)(c1ccc(OCc2nc3ccccc3s2)c(Cl)c1)N1CCOCC1 | 5.8% | i | 52.9 | -75.5* | 12.6% | -12.8
C=CCc1c(C)nc(C)nc1N/N=C/c1ccccc1O | 6.3% | u | 11.8 | -113.5* | -37.5% | -21.0
Cc1cccc(NC(=O)CSc2ccc(-c3ccccn3)nn2)c1 | x | x | x | x | x | -7.2
Cc1ccccc1CNCCCSc1nnnn1C | x | i | x | x | -1.3% | -22.7
COc1ccc2cc3c(N)nn(C(=O)c4ccc(F)cc4Cl)c3nc2c1 | x | i | x | x | -29.0% | 4.4
COc1ccc(Cl)cc1NC(=O)NCCN1CCCCC1 | -0.3% | i | -27.1 | u | 2.5%[2.22 µM] | -14.4
COc1ccc(C(=O)NCCSCc2ccco2)cc1OC | -18.8% | i | -5.1 | 18.4 | 11.2% | -1.7
COc1cccc2c1OCC(C(=O)O)C2 (centres undefined) | -20.4% | i | 21.3 | 1.3 | -24.8%[11.3 µM] | 3.5
CCN(CC)c1cc(C)c2cc(NC(=O)/C=C/c3ccccc3Cl)ccc2n1 | x | x | x | x | 28.2µM* | -1.4
CC1(C)CC[C@]2(C(=O)n3ccnc3)CC[C@]3(C)[C@H](C(=O)C=C4[C@@]5(C)C=C(C#N)C(=O)C(C)(C)[C@@H]5CC[C@]43C)[C@@H]2C1 | -52.3% | 3.77µM* | -100.2* | u | 3.36µM* | -2.2
CCCC1(CCC)NC(=O)N(CC(=O)Nc2ccc(Cl)c(S(=O)(=O)N3CCOCC3)c2)C1=O | -9.5% | i | -62.7* | 23.0 | 4.6% | 1.4
CCOc1ccc(C(=O)C(C)=O)c(OCC)c1 | 1.9% | i | -7.1 | 11.6 | 2.9% | 2.8
